Results: PubChem BioAssay AID624404 (Broad Institute, 2012)
About 710 (39%) of roughly 1,800 compounds were called active. Roughly 28% stayed inconclusive and do not appear here.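 The calls were made as follows: active = luciferase signal rise whose fitted curve crosses a set activity limit at or below the top valid tested dose; inconclusive = flat fit with 30 to 70% rise, or poor fit; inactive = signal falling, flat within 30%, or crossing above top dose.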 Not all results are given here. Entries with a potency or affinity are not part of this list.

Assay: luciferase activators in glycosylation-insensitive reporter cells, dose response, counter-screen for N-linked glycosylation inhibitor project, D54 LucT cells, luminescence, cherry pick (AID 624404);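 also: 0% = median neutral control signal and 100% = twice that signal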
Conditions: D54 LucT luciferase reporter counterscreen, 24 h; series mostly up to 19.5 µM; activity increase (luciferase signal): at the top concentration
With `CCN1/C(=C/c2ccc3ccccc3[n+]2CC)C=Cc2ccccc21` the “activity increase (luciferase signal)” value was -66.4% (inactive).
For `CCCCCCCCCCn1c2c(c(=N)c3c1CCC3)CCC2`, the “activity increase (luciferase signal)” value was -66.6% (inactive).
For `COc1ccc2cc(C)c3nnc(SCC(=O)Nc4nc(-c5ccc(F)cc5)cs4)n3c2c1`, the “activity increase (luciferase signal)” value was -2.8% (inactive).
For `COCCN(C(=O)CCl)C(C(=O)NC1CCCCC1)c1ccccc1C` (stereo not drawn), the “activity increase (luciferase signal)” value was -53.2% (inactive).
In the case of `COc1ccc(C(C)(O)c2nc(-c3ccc(F)cc3OC)cs2)cc1` (stereo not drawn), the “activity increase (luciferase signal)” value is reported as 35.5% (inactive).
For `Nc1cccc2c1C(=O)N(C(=O)/C=C/c1ccc(F)cc1)C2=O`, the “activity increase (luciferase signal)” value was 26.8% (inactive).
In the case of `CC(=O)Cn1ncc(Br)c(Br)c1=O`, the “activity increase (luciferase signal)” value is reported as 67.2% (inactive).
For `Cn1c(Cl)cnc1C1CC(=O)c2cc(Cl)ccc2O1` (stereo not drawn), the “activity increase (luciferase signal)” value was -14.5% (inactive).
In the case of `O=C(Nc1ccc(-c2nc3cc(NC(=O)c4cccs4)ccc3o2)cc1)c1cccs1`, the “activity increase (luciferase signal)” value is reported as -4.38% (inactive).
In the case of `O=C(Nc1ccc(N2CCCC2)c(Cl)c1)c1ccc([N+](=O)[O-])o1`, the “activity increase (luciferase signal)” value is reported as 27.7% (inactive).
With `Cc1c(C(=O)Nc2ccc3oc(-c4cccnc4)nc3c2)oc2ccccc12` the “activity increase (luciferase signal)” value was -6.21% (inactive).
With `O=C(N/N=C\C=C\c1ccc([N+](=O)[O-])o1)c1cccs1` the “activity increase (luciferase signal)” value was 46.4% (inactive).
In the case of `O=C(NCc1ccccc1)C(=O)NCC1COc2ccccc2O1` (stereo not drawn), the “activity increase (luciferase signal)” value is reported as 61.5% (inactive).
With `CN=c1sc(C(=O)Nc2cccc(Cl)c2)cc(=O)n1C` the “activity increase (luciferase signal)” value was 16% (inactive).
In the case of `O=C(CN1C(=O)/C(=C\c2ccc(F)cc2)Oc2ccccc21)N1CCN(c2ccccn2)CC1`, the “activity increase (luciferase signal)” value is reported as 14.4% (inactive).
For `O=C1CCCC2=C1C(c1ccc(Cl)cc1)n1c(s/c(=C\c3ccc4ccncc4c3)c1=O)=N2` (stereo not drawn), the “activity increase (luciferase signal)” value was -24.9% (inactive).
In the case of `COc1cccc(-n2c(SCC(=O)NC3CCCCC3)nc3n[nH]c(C)c3c2=N)c1`, the “activity increase (luciferase signal)” value is reported as 4.88% (inactive).
For `COc1ccc(C(=O)/C=C\c2ccc(NC(=O)c3cccs3)cc2)cc1`, the “activity increase (luciferase signal)” value was 35.6% (inactive).
For `O=C1CCCN1CCCNc1nc(NCc2ccccc2)nc2ccsc12`, the “activity increase (luciferase signal)” value was 28.6% (inactive).
In the case of `Cc1ccsc1CNc1ncnc2ccc(-c3c(C)noc3C)cc12`, the “activity increase (luciferase signal)” value is reported as -1.47% (inactive).
In the case of `COc1ccc(C(=O)c2cc([N+](=O)[O-])ccc2N2CCN(C)CC2)cc1`, the “activity increase (luciferase signal)” value is reported as -3.34% (inactive).
With `CN(C)c1ccc(/C=C/C(=O)c2ccc(C(C)(C)C)cc2)cc1[N+](=O)[O-]` the “activity increase (luciferase signal)” value was 13% (inactive).
In the case of `COc1cc(/C=C/C(=O)c2ccc3c(c2)OCCO3)cc(OC)c1OC`, the “activity increase (luciferase signal)” value is reported as -9.8% (inactive).
With `CCOc1cc(/C=C/C(=O)c2ccc3c(c2)OCCO3)ccc1OCC(=O)N(C)C` the “activity increase (luciferase signal)” value was 31.7% (inactive).
For `COC(=O)C(=Cc1ccc(-c2ccsc2C(=O)OC)o1)C(=O)OC`, the “activity increase (luciferase signal)” value was 47% (inactive).
For `O=c1c2ccccc2sc2c(CO)ccc(NCCN3CCCCC3)c12`, the “activity increase (luciferase signal)” value was 11.3% (inactive).
For `Cc1ccc2cc3c(N)c4c(C)ccc(C)c4nc3nc2c1`, the “activity increase (luciferase signal)” value was 29.4% (inactive).
With `CCC1=Nc2cc(C(=O)NCc3ccco3)ccc2Sc2ccc(Cl)cc21` the “activity increase (luciferase signal)” value was -3.98% (inactive).
For `CC1=Nc2cc(C(=O)NCC3CCCO3)ccc2Sc2ccc(Br)cc21` (stereo not drawn), the “activity increase (luciferase signal)” value was 6.05% (inactive).
For `O=C(/C=C/c1ccc([N+](=O)[O-])cc1)/C=C/c1ccco1`, the “activity increase (luciferase signal)” value was 6.1% (inactive).
For `CC(NC(=O)c1cccc2ccccc12)c1ccc2c(c1)CCCC2` (stereo not drawn), the “activity increase (luciferase signal)” value was 22.9% (inactive).
For `O=C(Oc1c(Cl)cc(Cl)c2cccnc12)c1ccco1`, the “activity increase (luciferase signal)” value was -31.1% (inactive).
For `CCOc1ccc2[nH]c(=O)c(CN(Cc3ccc(F)cc3)C(=O)c3ccco3)cc2c1`, the “activity increase (luciferase signal)” value was 28.1% (inactive).
For `COc1cc2cc(/C=C/C(=O)c3ccco3)c(Cl)nc2cc1OC`, the “activity increase (luciferase signal)” value was -17.6% (inactive).
In the case of `CN(C)c1ccc(CNC(=O)C2(C)Cc3c(-c4ccc5c(c4)OCO5)ccnc3O2)cc1` (stereo not drawn), the “activity increase (luciferase signal)” value is reported as 37% (inactive).
With `CC1=C([N+](=O)[O-])C(c2ccccc2)C2=C(N1)c1ccccc1C2=O` (stereo not drawn) the “activity increase (luciferase signal)” value was 10.1% (inactive).
With `CCCCCCCCn1c2c(c(=N)c3c1CCC3)CCCC2` the “activity increase (luciferase signal)” value was -57.8% (inactive).
For `COc1cc(/C=N\NC(=O)c2sc(N)nc2C)cc(OC)c1OC`, the “activity increase (luciferase signal)” value was 15.9% (inactive).
For `C#CC[N+](C)(C)CCCCCCCCCCCC`, the “activity increase (luciferase signal)” value was 37.5% (inactive).
With `CCc1ccc(Nc2n[n+](-c3ccccc3)c(-c3ccc(N(CC)CC)cc3)s2)cc1` the “activity increase (luciferase signal)” value was -3.22% (inactive).
For `CN(Cc1ccc(Cl)s1)C(=O)CCl`, the “activity increase (luciferase signal)” value was 1.46% (inactive).
For `COC(=O)CNC(c1ccccc1)c1cc(Br)ccc1NC(=O)CCN1CCOCC1` (stereo not drawn), the “activity increase (luciferase signal)” value was 8.3% (inactive).
With `NS(=O)(=O)c1cc(C(=O)NCCOc2ccccc2)c(Cl)cc1Cl` the “activity increase (luciferase signal)” value was 43.3% (inactive).
For `COc1ccc(C=CC(=O)c2ccc(OC)c(OC)c2O)cc1OC`, the “activity increase (luciferase signal)” value was 14.6% (inactive).
In the case of `COc1ccc(OC(=O)N2C/C(=C/c3ccccc3)C(=O)/C(=C\c3ccccc3)C2)cc1`, the “activity increase (luciferase signal)” value is reported as -32.7% (inactive).
In the case of `COc1cc(/C=C/C(=O)c2ccc(Cl)s2)cc(OC)c1O`, the “activity increase (luciferase signal)” value is reported as 3.5% (inactive).
In the case of `COc1ccc(/C=C/C(=O)c2ccc3c4c(cccc24)CC3)cc1`, the “activity increase (luciferase signal)” value is reported as 8.97% (inactive).
With `O=CC1=C(c2ccccc2)Oc2ccccc2O1` the “activity increase (luciferase signal)” value was -21% (inactive).
In the case of `Nc1nonc1-c1nc2ccccc2n1Cc1ccccc1`, the “activity increase (luciferase signal)” value is reported as 30% (inactive).
In the case of `Cc1noc2ncnc(Sc3ccc(Br)cc3)c12`, the “activity increase (luciferase signal)” value is reported as 15.6% (inactive).
In the case of `COc1cc(O)c(C(=O)/C=C/c2ccccc2)c(OC)c1`, the “activity increase (luciferase signal)” value is reported as 49% (inactive).
With `COc1ccc(C=CC(=O)c2c(OC)cc(OC)c(OC)c2O)cc1` the “activity increase (luciferase signal)” value was -20.6% (inactive).
With `CCOC(=O)C(=Cc1ccc(-c2ccsc2C(=O)OC)o1)C(=O)OCC` the “activity increase (luciferase signal)” value was 24.1% (inactive).
